Data as given in article PMC7862700, “An all-to-all approach to the identification of sequence-specific readers for epigenetic DNA modifications on cytosine”.

Columns and labels:
Assay in all cases: DAPPL (digital affinity profiling via proximity ligation, sequencing); 10 mM Tris-HCl pH 7.5, 50 mM NaCl, 1 mM DTT, 4% glycerol, room temperature, 30 min; GST-TFs on glutathione beads, 16-mer random dsDNA library, 0.1% formaldehyde crosslink after washing; high values mean tight binding
ELK1 = biological target: T1, ELK1 (Homo sapiens, UniProt P19419 1-428); details: protein: recombinant; tags: N-terminal GST; dsDNA, one strand shown
T1 sequence: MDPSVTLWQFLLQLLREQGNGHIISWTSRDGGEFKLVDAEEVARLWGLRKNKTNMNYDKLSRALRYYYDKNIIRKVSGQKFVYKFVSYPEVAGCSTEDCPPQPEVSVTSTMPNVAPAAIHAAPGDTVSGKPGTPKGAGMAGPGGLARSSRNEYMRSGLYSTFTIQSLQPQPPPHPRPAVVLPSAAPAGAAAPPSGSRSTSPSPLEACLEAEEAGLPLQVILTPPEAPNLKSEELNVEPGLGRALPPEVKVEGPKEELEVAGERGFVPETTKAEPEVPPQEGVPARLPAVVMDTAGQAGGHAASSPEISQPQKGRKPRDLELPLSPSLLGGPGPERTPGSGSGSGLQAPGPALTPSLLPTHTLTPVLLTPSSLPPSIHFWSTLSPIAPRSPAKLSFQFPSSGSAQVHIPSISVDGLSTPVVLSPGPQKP
Procedure, shortened: (§1)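 Pools were built from human transcription factors expressed in yeast as GST fusions, captured on glutathione beads and DNA-barcoded, along with a tag-only sample. Incubation with 200 nmole of a 16-mer random double-stranded DNA library lasted 30 min at room temperature in Tris/NaCl/DTT/glycerol buffer, and was followed by washing, 0.1% formaldehyde crosslinking, proximity ligation, PCR amplification and Illumina NextSeq500 sequencing. Binding signal is the quotient of each hexamer's read frequency for a factor and its frequency for the tag-only sample.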

GABPA = biological target: T2, GABPA (Homo sapiens, UniProt Q06546 1-454); details: protein: recombinant; tags: N-terminal GST; dsDNA, one strand shown
T2 sequence: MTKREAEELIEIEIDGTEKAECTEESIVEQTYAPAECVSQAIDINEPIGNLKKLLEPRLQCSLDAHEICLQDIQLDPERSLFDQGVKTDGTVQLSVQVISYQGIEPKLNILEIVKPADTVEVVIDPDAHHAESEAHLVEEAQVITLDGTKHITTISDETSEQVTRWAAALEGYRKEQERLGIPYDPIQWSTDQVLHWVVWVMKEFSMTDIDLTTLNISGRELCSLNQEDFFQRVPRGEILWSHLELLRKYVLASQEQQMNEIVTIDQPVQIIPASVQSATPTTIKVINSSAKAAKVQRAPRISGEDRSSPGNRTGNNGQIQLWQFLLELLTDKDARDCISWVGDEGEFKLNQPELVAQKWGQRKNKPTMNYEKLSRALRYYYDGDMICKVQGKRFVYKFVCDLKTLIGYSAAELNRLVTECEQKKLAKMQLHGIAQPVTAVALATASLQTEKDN
Procedure, shortened: as §1

ELF1 = ELF1 (Homo sapiens, UniProt P32519 1-619); details: protein: recombinant; tags: N-terminal GST; dsDNA, one strand shown
ELF1, sequence (P32519 whole entry): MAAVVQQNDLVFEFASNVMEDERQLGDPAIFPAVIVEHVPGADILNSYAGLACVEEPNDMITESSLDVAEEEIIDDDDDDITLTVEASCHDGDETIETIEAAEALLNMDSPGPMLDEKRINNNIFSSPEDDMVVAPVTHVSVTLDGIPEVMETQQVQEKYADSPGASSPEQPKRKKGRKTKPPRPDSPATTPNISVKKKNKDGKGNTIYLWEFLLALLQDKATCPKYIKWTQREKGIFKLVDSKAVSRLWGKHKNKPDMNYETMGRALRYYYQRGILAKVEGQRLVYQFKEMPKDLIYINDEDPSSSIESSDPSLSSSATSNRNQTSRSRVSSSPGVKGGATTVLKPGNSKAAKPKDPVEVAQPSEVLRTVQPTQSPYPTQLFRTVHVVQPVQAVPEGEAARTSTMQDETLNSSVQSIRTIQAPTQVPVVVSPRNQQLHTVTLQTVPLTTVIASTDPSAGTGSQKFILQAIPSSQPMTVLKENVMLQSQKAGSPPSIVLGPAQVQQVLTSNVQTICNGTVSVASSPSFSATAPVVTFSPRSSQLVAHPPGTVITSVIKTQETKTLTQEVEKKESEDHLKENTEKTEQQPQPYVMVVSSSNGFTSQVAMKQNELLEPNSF
Procedure, shortened: as §1

HSF1 = HSF1 (Homo sapiens, UniProt Q00613 1-529); details: protein: recombinant; tags: N-terminal GST; chain copies: 3; dsDNA, one strand shown
HSF1, sequence (Q00613 whole entry): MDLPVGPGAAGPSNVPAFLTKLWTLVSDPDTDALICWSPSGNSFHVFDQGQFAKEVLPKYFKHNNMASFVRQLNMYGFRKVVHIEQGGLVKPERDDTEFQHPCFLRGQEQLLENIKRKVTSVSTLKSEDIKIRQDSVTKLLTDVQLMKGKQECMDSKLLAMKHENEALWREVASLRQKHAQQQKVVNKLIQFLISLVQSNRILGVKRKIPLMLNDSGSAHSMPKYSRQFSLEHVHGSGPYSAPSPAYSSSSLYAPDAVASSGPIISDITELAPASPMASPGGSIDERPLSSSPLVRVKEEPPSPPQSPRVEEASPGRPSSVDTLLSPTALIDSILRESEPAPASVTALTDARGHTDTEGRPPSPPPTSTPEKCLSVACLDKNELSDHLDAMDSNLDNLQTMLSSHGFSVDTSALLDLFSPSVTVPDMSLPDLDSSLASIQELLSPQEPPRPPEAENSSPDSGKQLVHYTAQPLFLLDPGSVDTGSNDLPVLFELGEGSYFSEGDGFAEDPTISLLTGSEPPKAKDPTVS
Procedure, shortened: as §1

ELK4 = biological target: T3, ELK4 (Homo sapiens, UniProt P28324-2 1-405); details: protein: recombinant; tags: N-terminal GST; dsDNA, one strand shown
T3 sequence: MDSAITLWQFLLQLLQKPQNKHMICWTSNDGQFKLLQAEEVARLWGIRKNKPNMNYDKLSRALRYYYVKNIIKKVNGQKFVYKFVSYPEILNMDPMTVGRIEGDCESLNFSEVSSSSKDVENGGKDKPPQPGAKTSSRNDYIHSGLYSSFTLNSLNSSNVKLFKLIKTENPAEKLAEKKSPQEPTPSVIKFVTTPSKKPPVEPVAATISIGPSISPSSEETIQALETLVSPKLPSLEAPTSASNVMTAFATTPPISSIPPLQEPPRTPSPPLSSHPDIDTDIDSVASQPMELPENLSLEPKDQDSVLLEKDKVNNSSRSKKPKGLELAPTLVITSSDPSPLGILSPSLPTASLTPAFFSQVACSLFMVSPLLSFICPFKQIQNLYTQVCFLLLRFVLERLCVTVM
Procedure, shortened: as §1

CRX = CRX (Homo sapiens, UniProt O43186 1-299); details: protein: recombinant; tags: N-terminal GST; dsDNA, one strand shown
CRX, sequence (O43186 whole entry): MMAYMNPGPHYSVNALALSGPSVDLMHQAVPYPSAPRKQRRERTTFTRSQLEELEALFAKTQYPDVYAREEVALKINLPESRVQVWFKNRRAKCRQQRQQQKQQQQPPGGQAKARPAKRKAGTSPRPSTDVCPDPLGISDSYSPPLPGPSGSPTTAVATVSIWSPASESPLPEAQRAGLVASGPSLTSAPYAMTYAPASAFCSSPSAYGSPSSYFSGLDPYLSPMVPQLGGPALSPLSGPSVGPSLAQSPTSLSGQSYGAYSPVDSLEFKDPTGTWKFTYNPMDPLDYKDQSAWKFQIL
Procedure, shortened: as §1

ETV1 = ETV1 (Homo sapiens, UniProt P50549 1-477); details: protein: recombinant; tags: N-terminal GST; dsDNA, one strand shown
ETV1, sequence (P50549 whole entry): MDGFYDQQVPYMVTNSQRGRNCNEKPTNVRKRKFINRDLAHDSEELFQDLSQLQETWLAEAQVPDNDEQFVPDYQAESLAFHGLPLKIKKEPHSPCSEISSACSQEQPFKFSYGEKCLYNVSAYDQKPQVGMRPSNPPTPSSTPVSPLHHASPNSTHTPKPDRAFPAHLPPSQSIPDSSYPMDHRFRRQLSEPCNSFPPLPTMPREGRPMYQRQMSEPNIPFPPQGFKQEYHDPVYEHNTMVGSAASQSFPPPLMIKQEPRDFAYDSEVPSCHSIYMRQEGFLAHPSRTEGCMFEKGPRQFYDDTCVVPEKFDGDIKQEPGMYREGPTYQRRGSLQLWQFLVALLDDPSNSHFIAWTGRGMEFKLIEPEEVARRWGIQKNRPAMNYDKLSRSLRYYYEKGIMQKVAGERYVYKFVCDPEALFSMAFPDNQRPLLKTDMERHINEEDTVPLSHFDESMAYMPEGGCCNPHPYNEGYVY
Procedure, shortened: as §1

ETV3L = biological target: T4, ETV3L (Homo sapiens, UniProt Q6ZN32 1-361); details: protein: recombinant; tags: N-terminal GST; dsDNA, one strand shown
T4 sequence: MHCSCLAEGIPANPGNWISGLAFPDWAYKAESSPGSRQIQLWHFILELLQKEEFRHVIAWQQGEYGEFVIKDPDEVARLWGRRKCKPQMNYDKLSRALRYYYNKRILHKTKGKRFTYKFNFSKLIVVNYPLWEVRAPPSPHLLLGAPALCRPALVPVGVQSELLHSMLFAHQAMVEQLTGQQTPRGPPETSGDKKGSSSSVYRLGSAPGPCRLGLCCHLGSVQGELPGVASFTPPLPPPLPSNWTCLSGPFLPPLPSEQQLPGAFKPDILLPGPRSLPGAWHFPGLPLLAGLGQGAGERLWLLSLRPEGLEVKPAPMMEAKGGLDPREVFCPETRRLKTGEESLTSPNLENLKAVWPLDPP
Procedure, shortened: as §1

SPDEF = biological target: T5, SPDEF (Homo sapiens, UniProt O95238 1-335); details: protein: recombinant; tags: N-terminal GST; dsDNA, one strand shown
T5 sequence: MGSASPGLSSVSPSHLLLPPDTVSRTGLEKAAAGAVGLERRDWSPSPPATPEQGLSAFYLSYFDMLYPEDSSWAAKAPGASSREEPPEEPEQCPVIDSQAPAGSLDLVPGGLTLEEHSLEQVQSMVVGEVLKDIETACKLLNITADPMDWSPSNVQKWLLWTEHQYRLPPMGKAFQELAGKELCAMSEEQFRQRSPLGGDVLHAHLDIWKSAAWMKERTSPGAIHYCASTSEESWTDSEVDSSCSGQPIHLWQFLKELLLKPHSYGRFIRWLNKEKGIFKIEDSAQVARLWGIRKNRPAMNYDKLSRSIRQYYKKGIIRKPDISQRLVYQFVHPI
Procedure, shortened: as §1

ETV3 = biological target: T6, ETV3 (Homo sapiens, UniProt P41162-2 1-143); details: protein: recombinant; tags: N-terminal GST; dsDNA, one strand shown
T6 sequence: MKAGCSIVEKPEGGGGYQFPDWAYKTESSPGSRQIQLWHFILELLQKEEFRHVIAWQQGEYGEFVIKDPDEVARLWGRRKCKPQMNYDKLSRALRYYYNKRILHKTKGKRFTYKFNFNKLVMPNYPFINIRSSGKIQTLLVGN
Procedure, shortened: as §1

ETV6 = ETV6 (Homo sapiens, UniProt P41212 1-452); details: protein: recombinant; tags: N-terminal GST; dsDNA, one strand shown
ETV6, sequence (P41212 whole entry): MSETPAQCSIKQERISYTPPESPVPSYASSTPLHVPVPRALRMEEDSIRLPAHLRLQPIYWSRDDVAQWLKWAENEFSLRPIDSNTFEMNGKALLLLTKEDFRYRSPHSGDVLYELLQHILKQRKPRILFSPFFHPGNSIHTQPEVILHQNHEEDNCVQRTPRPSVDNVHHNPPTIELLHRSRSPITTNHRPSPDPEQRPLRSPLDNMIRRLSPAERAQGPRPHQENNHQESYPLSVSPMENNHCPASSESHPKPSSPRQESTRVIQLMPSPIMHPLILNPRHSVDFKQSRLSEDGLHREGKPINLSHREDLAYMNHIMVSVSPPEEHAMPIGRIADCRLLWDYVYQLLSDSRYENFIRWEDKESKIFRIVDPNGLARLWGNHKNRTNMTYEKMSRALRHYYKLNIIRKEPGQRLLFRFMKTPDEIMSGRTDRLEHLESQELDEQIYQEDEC
Procedure, shortened: as §1

GCGATC
binding signal (ELK1): 1.08 fold enrichment (6-mer frequency, TF over GST control) | binding signal (GABPA): 1.01 fold enrichment (6-mer frequency, TF over GST control) | binding signal (ELF1): 1.06 fold enrichment (6-mer frequency, TF over GST control) | binding signal (HSF1): 1.02 fold enrichment (6-mer frequency, TF over GST control) | binding signal (ELK4): 1.13 fold enrichment (6-mer frequency, TF over GST control) | binding signal (CRX): 1.03 fold enrichment (6-mer frequency, TF over GST control) | binding signal (ETV1): 1.03 fold enrichment (6-mer frequency, TF over GST control) | binding signal (ETV3L): 1.03 fold enrichment (6-mer frequency, TF over GST control) | binding signal (SPDEF): 1.04 fold enrichment (6-mer frequency, TF over GST control) | binding signal (ETV3): 1 fold enrichment (6-mer frequency, TF over GST control) | binding signal (ETV6): 1 fold enrichment (6-mer frequency, TF over GST control)
